Counter-ions that a name gives are not always drawn. ± gives the standard deviation of the averaged measurements.
Tests used:
Assay in all cases: growth (OD600 after 10 h); higher = more growth (less inhibition)
[1] = test system: E. coli TESEC Alr+ wild-type control; settings: compound 0.1 mM; raw OD600 reference: median of DMSO wells 0.241, cell-free background 0.041
Procedure: (§1)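 TESEC Mtb Alr E. coli, or the Alr+ wild-type control, in 384-well plates with Prestwick library compounds at 0.1 mM and 1% DMSO, across arabinose induction levels of 1E3 to 1E7 nM. Growth is read as OD600 after 10 h at 37 °C in triplicate biological replicates.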

E. coli TESEC Mtb Alr [2] = settings: compound 0.1 mM
Procedure: as §1

E. coli TESEC Mtb Asd = settings: compound 0.1 mM
Procedure: (§2)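 TESEC E. coli strains in which the native enzyme is deleted and replaced by arabinose-inducible Mtb Asd, DapB, CysH or TrpD, each grown in its selective medium. Strains were screened against the Prestwick library at 0.1 mM and 1% DMSO in 384-well format at low and high arabinose induction. Growth is read as OD600 after 10 h in triplicate.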

E. coli TESEC Mtb DapB = settings: compound 0.1 mM
Procedure: as §2

[3] = test system: E. coli TESEC Alr+ wild-type control; settings: compound 0.1 mM; raw OD600 reference: median of DMSO wells 0.49, cell-free background 0.052
Procedure: (§3)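 TESEC Mtb Alr E. coli (ΔaraC ΔtolC ΔentC Δalr ΔdadX, arabinose-inducible Mtb Alr) or the Alr+ wild-type control strain, grown in defined M9-fructose medium without D-alanine in 96-well plates with Prestwick library compounds at 0.1 mM and 1% DMSO. Low Alr induction is 0.1 µM arabinose and high induction is 10 mM arabinose.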

E. coli TESEC Mtb Alr [4] = settings: compound 0.1 mM; remark: listed apart in the source
Procedure: as §3

[5] = arabinose 1000 nM, raw OD600 reference: median of DMSO wells 0.294, cell-free background 0.041
[6] = arabinose 10000 nM, raw OD600 reference: median of DMSO wells 0.264, cell-free background 0.041
[7] = arabinose 100000 nM, raw OD600 reference: median of DMSO wells 0.201, cell-free background 0.041
[8] = arabinose 1000000 nM, raw OD600 reference: median of DMSO wells 0.193, cell-free background 0.041
[9] = arabinose 10000000 nM, raw OD600 reference: median of DMSO wells 0.146, cell-free background 0.041
[10] = arabinose induction (level): High, raw OD600 reference: median of DMSO wells 0.331, cell-free background 0.041
[11] = arabinose induction (level): Low, raw OD600 reference: median of DMSO wells 0.417, cell-free background 0.041
[12] = arabinose induction (level): High, raw OD600 reference: median of DMSO wells […], cell-free background 0.041
[13] = arabinose induction (level): Low, raw OD600 reference: median of DMSO wells 0.227, cell-free background 0.041
[14] = arabinose 100 nM, raw OD600 reference: median of DMSO wells 0.413, cell-free background 0.052
[15] = arabinose 10000000 nM, raw OD600 reference: median of DMSO wells […], cell-free background 0.052

| SMILES | growth [1] | growth (E. coli TESEC Mtb Alr [2]; [5]) | growth (E. coli TESEC Mtb Alr [2]; [6]) | growth (E. coli TESEC Mtb Alr [2]; [7]) | growth (E. coli TESEC Mtb Alr [2]; [8]) | growth (E. coli TESEC Mtb Alr [2]; [9]) | growth (E. coli TESEC Mtb Asd; [10]) | growth (E. coli TESEC Mtb Asd; [11]) | growth (E. coli TESEC Mtb DapB; [12]) | growth (E. coli TESEC Mtb DapB; [13]) | growth [3] | growth (E. coli TESEC Mtb Alr [4]; [14]) | growth (E. coli TESEC Mtb Alr [4]; [15]) |
| --- | --- | --- | --- | --- | --- | --- | --- | --- | --- | --- | --- | --- | --- |
| CC(=O)SCC(Cc1ccccc1)C(=O)NCC(=O)OCc1ccccc1 (centres undefined) [Racecadotril] | 0.183 ± 0.0055 | 0.26 ± 0.016 | 0.241 ± 0.011 | 0.23 ± 0.022 | 0.132 ± 0.0014 | 0.189 ± 0.0054 | 0.28 ± 0.053 | 0.215 ± 0.013 | 0.172 ± 0.012 | 0.24 ± 0.023 | 0.502 ± 0.028 | 0.398 ± 0.0054 | 0.298 ± 0.0095 |
| C[C@@H]1C[C@H]2[C@@H]3CCC4=CC(=O)C=C[C@]4(C)[C@@]3(Cl)[C@@H](O)C[C@]2(C)[C@@]1(OC(=O)c1ccco1)C(=O)CCl [Mometasone furoate] | 0.203 ± 0.0057 | 0.259 ± 0.031 | 0.223 ± 0.011 | 0.161 ± 0.0059 | 0.0878 ± 0.0027 | 0.152 ± 0.013 | 0.198 ± 0.049 | 0.329 ± 0.082 | 0.297 ± 0.12 | 0.212 ± 0.06 | 0.498 ± 0.036 | 0.415 ± 0.013 | 0.244 ± 0.0054 |
| O=C(O)c1cccnc1Nc1cccc(C(F)(F)F)c1 [Niflumic acid] | 0.113 ± 0.0057 | 0.0693 ± 0.0078 | 0.0488 ± 0.00046 | 0.145 ± 0.002 | 0.06687 ± 0.00065 | 0.099 ± 0.0016 | 0.15 ± 0.022 | 0.16 ± 0.018 | 0.172 ± 0.0053 | 0.209 ± 0.022 | 0.206 ± 0.046 | 0.244 ± 0.066 | 0.0999 ± 0.0073 |
| COc1cc2c(cc1OC)C(=O)C(CC1CCN(Cc3ccccc3)CC1)C2 (centres undefined) [Donepezil hydrochloride] | 0.168 ± 0.0034 | 0.251 ± 0.0063 | 0.259 ± 0.0054 | 0.158 ± 0.0035 | 0.174 ± 0.013 | 0.142 ± 0.0099 | 0.234 ± 0.039 | 0.4033 ± 0.0016 | 0.167 ± 0.021 | 0.199 ± 0.039 | 0.56 ± 0.055 | 0.404 ± 0.011 | 0.325 ± 0.0069 |
| CCCN[C@H]1CCc2nc(N)sc2C1 [Pramipexole dihydrochloride] | 0.237 ± 0.0095 | 0.289 ± 0.004 | 0.258 ± 0.0086 | 0.207 ± 0.015 | 0.191 ± 0.01 | 0.15 ± 0.0057 | 0.262 ± 0.068 | 0.334 ± 0.02 | 0.174 ± 0.013 | 0.209 ± 0.013 | 0.64 ± 0.0092 | 0.406 ± 0.013 | 0.363 ± 0.012 |
| CC=CC1=C(C(=O)O)N2C(=O)[C@@H](NC(=O)[C@H](N)c3ccc(O)cc3)[C@H]2SC1 [Cefprozil] | 0.223 ± 0.0095 | 0.303 ± 0.0056 | 0.269 ± 0.016 | 0.184 ± 0.0039 | 0.194 ± 0.021 | 0.163 ± 0.0058 | 0.259 ± 0.048 | 0.417 ± 0.022 | 0.204 ± 0.0084 | 0.255 ± 0.039 | 0.543 ± 0.068 | 0.414 ± 0.017 | 0.374 ± 0.015 |
| NC12CC3CC(CC(C3)C1)C2 [Adamantamine fumarate] | 0.253 ± 0.0038 | 0.299 ± 0.0054 | 0.271 ± 0.005 | 0.248 ± 0.034 | 0.209 ± 0.014 | 0.145 ± 0.0061 | 0.353 ± 0.052 | 0.457 ± 0.0081 | 0.2 ± 0.0046 | 0.214 ± 0.0073 | 0.469 ± 0.056 | 0.407 ± 0.0076 | 0.368 ± 0.026 |
| Nc1ncnc2c1ncn2[C@@H]1O[C@H](CO)[C@@H](O)[C@@H]1O [Vidarabine] | 0.206 ± 0.012 | 0.273 ± 0.022 | 0.243 ± 0.011 | 0.145 ± 0.0058 | 0.148 ± 0.0035 | 0.138 ± 0.004 | 0.36 ± 0.077 | 0.383 ± 0.0057 | 0.171 ± 0.03 | 0.21 ± 0.048 | 0.535 ± 0.069 | 0.429 ± 0.012 | 0.306 ± 0.0082 |

— the supplement of paper PMC9262897, “Low-cost anti-mycobacterial drug discovery using engineered E. coli” (Nature Communications, 2022)
